Reference: PubChem BioAssay (NCATS)
Records with an inconclusive call do not appear. The source made the active and inactive calls. Unless noted, calls come from the whole dose curve.

How the values were obtained:
[1] = target: Peroxisome proliferator-activated receptor delta (Homo sapiens) (UniProt Q03181); experiment: qHTS assay for small molecule agonists of peroxisome proliferator-activated receptor delta signaling (AID 588534);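 note: 0% = DMSO basal wells and 100% = positive control agonist at 10 µM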
Peroxisome proliferator-activated receptor delta (Homo sapiens), sequence (Q03181 whole entry, looked up): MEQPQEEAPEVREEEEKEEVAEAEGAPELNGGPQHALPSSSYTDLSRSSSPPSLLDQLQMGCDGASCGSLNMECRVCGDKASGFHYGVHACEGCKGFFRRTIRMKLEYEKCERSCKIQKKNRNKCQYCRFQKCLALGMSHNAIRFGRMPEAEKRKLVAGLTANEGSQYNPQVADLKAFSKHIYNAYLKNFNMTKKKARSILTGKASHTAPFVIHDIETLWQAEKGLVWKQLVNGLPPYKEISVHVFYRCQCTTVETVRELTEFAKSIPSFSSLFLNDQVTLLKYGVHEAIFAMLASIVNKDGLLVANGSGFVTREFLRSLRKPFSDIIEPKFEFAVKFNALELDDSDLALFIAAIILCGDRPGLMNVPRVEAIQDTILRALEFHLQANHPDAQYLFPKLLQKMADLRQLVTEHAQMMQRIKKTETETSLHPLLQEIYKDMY
Summary of the method: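 Agonist-mode beta-lactamase reporter readout (CCF4 dye, 2 h at RT) after 18 h at 37 °C exposure to a titration; Hill-equation fitting gave EC50 and maximal response.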

[2] = Primary qHTS for inhibitors of SARS-S pseudo-typed particle cell entry (AID 1479145); details: outcome: dose series up to 57.1 µM unless noted; note: nearly all actives have a fitted effect of over 45% in size; note: potency is the fitted concentration of half-maximal effect; for activity change, negative = inhibition: % is set by controls: 0 for no effect and ±100 for the full control effect
[3] = Primary qHTS for Huh7 cytotoxicity: counterscreen for inhibitors of MERS-S pseudotyped particle cell entry (AID 1479147); details: outcome: dose series up to 57.1 µM unless noted; note: potency is the fitted concentration of half-maximal effect; for activity change, negative = cytotoxicity: % is set by controls: 0 for no effect and ±100 for the full control effect
[4] = Primary qHTS for Vero E6 cytotoxicity: counterscreen for inhibitors of SARS-S pseudo-typed particle cell entry (AID 1479150); details: outcome: dose series up to 57.1 µM unless noted; note: potency is the fitted concentration of half-maximal effect
[5] = Confirmatory qHTS to identify inhibitors of SARS-CoV-2 cell entry (AID 1645844); note: potency is the fitted concentration of half-maximal effect; nearly all actives have a fitted effect of over 45% in size
Summary of the method: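 Using stable human ACE2 Expi293F cells, compounds preincubated 1 hr before spike pseudoparticle infection; luciferase signal after 48 hr at 37C, 5% CO2, normalised to spike PP and no-fusion-protein PP wells.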

[6] = Cytotoxicity counterscreen for inhibitors of SARS-CoV-2 cell entry (AID 1645845); details: outcome: dose series up to 57.1 µM unless noted; note: nearly all actives have a fitted effect of over 50% in size; note: potency is the fitted concentration of half-maximal effect; for activity change, negative = cytotoxicity: % is set by controls: 0 for no effect and ±100 for the full control effect
Summary of the method: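 After a 15 min room-temperature ATPLite 1step step, luminescence reflected ATP remaining in HEK293-ACE2 cells exposed to compound for 1 h plus 48 h at 37 C, with percent activity set by cell and no-cell controls.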

[7] = Primary qHTS to identify inhibitors of SARS-CoV-2 cell entry (AID 1645846); details: SARS-CoV-2 pseudovirus cell entry assay, luminescence; activity change, negative = inhibition: at 57.1 µM (top of the series) unless noted; note: nearly all actives have a fitted effect of over 45% in size; note: potency is the fitted concentration of half-maximal effect
Summary of the method: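 HEK293 cells stably expressing human ACE2, pre-treated 1 h with compound, then infected with MLV particles pseudotyped with Wuhan-Hu-1 spike (C-terminal 19-aa truncation). Luciferase luminescence after 48 h at 37 °C, normalised to spike PP and bald PP.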

[8] = VSVG counterscreen qHTS to identify inhibitors of SARS-CoV-2 cell entry (AID 1645847); note: nearly all actives have a fitted effect of over 65% in size; note: potency is the fitted concentration of half-maximal effect; for activity change, negative = inhibition: % is set by controls: 0 for no effect and ±100 for the full control effect
Summary of the method: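 HEK293-ACE2 cells (Expi293F, human ACE2) pretreated 1 h with compound, then infected with MLV-based VSV-G pseudotyped particles for 48 h at 37 C; luciferase luminescence normalized to VSV-G PP and bald PP wells.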

[9] = Primary qHTS for inhibitors of MERS-S pseudo-typed particle cell entry (AID 1479149); details: outcome: dose series up to 57.1 µM unless noted; note: nearly all actives have a fitted effect of over 60% in size; note: potency is the fitted concentration of half-maximal effect
[10] = target: Alpha-galactosidase (Coffea arabica) (UniProt Q42656); experiment: Counterscreen for Glucocerebrosidase Inhibitors: qHTS Assay for Coffee Bean alpha-Galactosidase at pH 4.5 (AID 957; active = well fitted curve in the direction sought with a large enough effect; an effect the other way counts as inactive or inconclusive;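 note: plate controls were enzyme alone for no effect and no enzyme for full effect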)
Alpha-galactosidase (Coffea arabica), sequence (Q42656 whole entry, looked up): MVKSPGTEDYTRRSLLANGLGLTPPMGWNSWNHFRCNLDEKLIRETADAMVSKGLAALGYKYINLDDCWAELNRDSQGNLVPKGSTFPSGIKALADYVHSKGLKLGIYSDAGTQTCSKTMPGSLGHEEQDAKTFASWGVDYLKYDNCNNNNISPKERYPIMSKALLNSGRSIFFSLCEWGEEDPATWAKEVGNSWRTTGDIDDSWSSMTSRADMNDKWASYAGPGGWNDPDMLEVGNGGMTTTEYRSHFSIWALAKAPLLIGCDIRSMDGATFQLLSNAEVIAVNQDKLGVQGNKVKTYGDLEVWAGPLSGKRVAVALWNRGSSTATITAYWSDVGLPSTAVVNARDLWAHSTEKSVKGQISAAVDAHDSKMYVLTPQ
Summary of the method: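 Fluorogenic qHTS at pH 4.5 (citrate buffer with Tween-20): 2 nM enzyme, 80 uM 4-MU-alpha-galactoside substrate, compound titrated 0.7 nM to 77 uM, 20 min room temperature. Glycine/NaOH stop; 4-MU read Ex 365/Em 440; Hill-equation AC50 against no-enzyme and enzyme controls.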

[11] = Inducers of the Endoplasmic Reticulum Stress Response (ERSR) in human glioma: Validation (AID 504836; active = well fitted curve in the direction sought with a large enough effect; an effect the other way counts as inactive or inconclusive; note: 0% is about no effect)
Summary of the method: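 Stably transfected U87-MG human glioma cells carrying a GRP78-based luminescent sensor were seeded at 1000 cells/well, pin-dosed with compounds and incubated 16 h. Luciferase reagent was then added, and end-point luminescence was read after 10 min at room temperature.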

[12] = NCATS anti-infectives library activity on the primary C. elegans qHTS viability assay (AID 1745855)
Summary of the method: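 GFP read-out by 488 nm laser cytometry at day 0, 3 and 7, gated on object perimeter, area and peak intensity, scored viability of PE254-GFP-FLuc worms exposed to compound in S medium with bacterial capsules at 21 °C.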

[13] = target: Glutathione peroxidase 1 (Homo sapiens) (UniProt P07203); experiment: Primary qHTS Assay for Inhibitors of Recombinant Selenoprotein Glutathione Peroxidase 1 (GPX1) (AID 1845191; active = well fitted curve in the direction sought with a large enough effect; an effect the other way counts as inactive or inconclusive; note: nearly all actives have a fitted effect of over 65% in size)
Glutathione peroxidase 1 (Homo sapiens), sequence (P07203 whole entry, looked up): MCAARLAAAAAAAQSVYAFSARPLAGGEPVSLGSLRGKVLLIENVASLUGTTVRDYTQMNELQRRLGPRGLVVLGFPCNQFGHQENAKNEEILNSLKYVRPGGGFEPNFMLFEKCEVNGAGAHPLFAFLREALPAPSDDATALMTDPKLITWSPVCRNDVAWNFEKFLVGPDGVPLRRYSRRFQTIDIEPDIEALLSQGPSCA
Summary of the method: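 GPX1 10 nM, GR 100 nM, GSH 1 mM, NADPH 0.5 mM, CHP 0.5 mM (final). 30-min cpd preincubation, RT. Ex340/Em450 read t=0, t=15 min.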

[14] = target: Phospholipid hydroperoxide glutathione peroxidase GPX4 (Homo sapiens) (UniProt P36969); experiment: Primary qHTS Assay for Inhibitors of Recombinant Selenoprotein Glutathione Peroxidase 4 (GPX4) (AID 1845192; active = well fitted curve in the direction sought with a large enough effect; an effect the other way counts as inactive or inconclusive; note: nearly all actives have a fitted effect of over 65% in size)
Phospholipid hydroperoxide glutathione peroxidase GPX4 (Homo sapiens), sequence (P36969 whole entry, looked up): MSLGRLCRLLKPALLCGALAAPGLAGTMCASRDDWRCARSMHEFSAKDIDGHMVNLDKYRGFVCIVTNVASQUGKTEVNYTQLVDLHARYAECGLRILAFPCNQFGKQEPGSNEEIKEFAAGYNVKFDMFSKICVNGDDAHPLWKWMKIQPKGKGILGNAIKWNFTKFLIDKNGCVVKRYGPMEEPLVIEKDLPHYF
Summary of the method: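 qHTS, GR-coupled: GPX4 200 nM + cpd 30 min RT → GSH 1 mM, NADPH 0.5 mM, GR 100 nM → CHP 0.5 mM start; fluor 340/450 at t0 and t15 min; no-enzyme wells as control.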

[15] = target: Nuclear receptor subfamily 1 group I member 3 (Homo sapiens) (UniProt Q14994); experiment: Primary qHTS for antagonist of constitutive androstane receptor (CAR) against the NCATS DSHEA and TCM libraries (AID 1794836; active = well fitted curve in the direction sought with a large enough effect; an effect the other way counts as inactive or inconclusive)
Nuclear receptor subfamily 1 group I member 3 (Homo sapiens), sequence (Q14994 whole entry, looked up): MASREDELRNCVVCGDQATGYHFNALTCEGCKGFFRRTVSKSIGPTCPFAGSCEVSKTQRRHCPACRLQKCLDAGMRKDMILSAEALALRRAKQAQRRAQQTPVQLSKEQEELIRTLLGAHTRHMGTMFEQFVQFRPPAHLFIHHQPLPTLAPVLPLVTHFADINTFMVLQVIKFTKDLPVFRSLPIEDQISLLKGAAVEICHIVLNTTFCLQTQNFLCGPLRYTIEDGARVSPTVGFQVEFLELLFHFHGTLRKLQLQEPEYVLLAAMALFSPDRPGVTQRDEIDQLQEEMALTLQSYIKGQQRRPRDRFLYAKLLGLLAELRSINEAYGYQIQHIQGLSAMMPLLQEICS
Summary of the method: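 HepG2 cells stably carrying hCAR and a CYP2B6 luciferase reporter (2,500 cells/well) attached for 5 h, then received compounds with 48 uM CITCO for 24 h at 37C. ONE-Glo luminescence read antagonism; CellTiter-Fluor (405/540 nm) gave viability.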

[16] = KB-8-5-11 P-gp reporter qHTS against the NCATS DSHEA and TCM libraries (AID 1919977; active = well fitted curve in the direction sought with a large enough effect; an effect the other way counts as inactive or inconclusive; note: 0% is about no effect)
Summary of the method: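 P-gp-overexpressing KB-8-5-11 cells were screened in colchicine-free medium at 500 cells/well, as a titration series. Cells were exposed for 72 h at 37C. Viability was read by CellTiter-Glo luminescence after 30 min at room temperature.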

[17] = Confirmatory qHTS for VERO E6 Cytotoxicity Assay: Counterscreen for SARS-CoV-2 CPE Assay (AID 1508605); note: % is set by controls: 0 for no effect and ±100 for the full control effect; nearly all actives have a fitted effect of over 60% in size

CC[C@H]1OC(=O)[C@H](C)[C@@H](O[C@H]2C[C@@](C)(OC)[C@@H](O)[C@H](C)O2)[C@H](C)[C@@H](O[C@@H]2O[C@H](C)C[C@H](N(C)C)[C@H]2O)[C@](C)(O)C[C@@H](C)CN(C)[C@H](C)[C@@H](O)[C@]1(C)O
active: Potency [5] 24.1 µM | Potency [7] 12.6 µM
inactive: outcome [1] | Potency [2] | Potency [3] | Potency [4] | Potency [6] | Potency [8]

Nc1nc(-n2cc(C(=O)O)c(=O)c3cc(F)c(N4CC(O)C4)c(Cl)c32)c(F)cc1F
inactive: Potency [2] | Potency [3] | Potency [4] | Potency [6]

CC(C)C[C@H](NC(=O)CNC(=O)c1cc(Cl)ccc1Cl)B1OC(=O)C(CC(=O)O)(CC(=O)O)O1
-97.4%: activity change, negative = inhibition [7]
inactive: Potency [2]
active: Potency [9] 1.26 µM | Potency [6] 0.794 µM

CC1(C)C(/C=C/C=C/C=C/C=C2/N(CCCCS(=O)(=O)O)c3ccc4ccccc4c3C2(C)C)=[N+](CCCCS(=O)(=O)[O-])c2ccc3ccccc3c21
inactive: Potency [2] | Potency [3] | Potency [4] | Potency [6]

CC[C@@]1([C@@H]2O[C@@H]([C@H]3O[C@@](O)(CO)[C@H](C)C[C@@H]3C)C[C@@H]2C)CC[C@H]([C@]2(C)CCC3(C[C@H](O)[C@@H](C)[C@@H]([C@@H](C)[C@@H](OC)[C@H](C)C(=O)O)O3)O2)O1 (stereo partly specified)
active: Potency [9] 1.12 µM
inactive: Potency [2] | Potency [4]

Cc1cc(N)c2ccccc2[n+]1CCCCCCCCCC[n+]1c(C)cc(N)c2ccccc21
inactive: outcome [10] | outcome [11] | activity change, negative = inhibition [2] -2.83% [at 11.4 µM] | activity change, negative = cytotoxicity [3] 1.39% [at 11.4 µM] | activity change, negative = cytotoxicity [4] -0.518% [at 11.4 µM] | activity change, negative = cytotoxicity [6] -25.1% [at 11.3 µM]

Nc1nc(Cl)nc2c1ncn2C1CC(O)C(CO)O1 (stereo unspecified)
inactive: Potency [3] | Potency [4] | Potency [6]
active: Potency [2] 11.2 µM | Potency [5] 19.2 µM | Potency [8] 19.2 µM

N#Cc1c(N2C[C@@H]3NCCO[C@H]3C2)c(F)cc2c(=O)c(C(=O)O)cn(C3CC3)c12
inactive: Potency [2] | Potency [3] | Potency [4] | Potency [6]

CC[C@H]1OC(=O)[C@H](C)[C@@H](O[C@H]2C[C@@](C)(OC)[C@@H](O)[C@H](C)O2)[C@H](C)[C@@H](O[C@@H]2O[C@H](C)C[C@H](N(C)C)[C@H]2O)[C@](C)(OC)C[C@@H](C)C(=O)[C@H](C)[C@@H](O)[C@]1(C)O
-13%: activity change, negative = inhibition [7]
inactive: Potency [2] | Potency [3] | Potency [4] | Potency [6]

C=C(NC(=O)C(=C)NC(=O)c1csc(C2=N[C@H]3c4csc(n4)[C@H]4NC(=O)c5csc(n5)[C@H]([C@@](C)(O)[C@@H](C)O)NC(=O)[C@H]5CSC(=N5)C(=CC)NC(=O)[C@H]([C@@H](C)O)NC(=O)c5csc(n5)[C@]3(CC2)NC(=O)[C@H](C)NC(=O)C(=C)NC(=O)[C@H](C)NC(=O)[C@H](C(C)CC)N[C@@H]2C=Cc3c([C@H](C)O)cc(nc3[C@H]2O)C(=O)O[C@@H]4C)n1)C(N)=O (stereo partly specified)
active: Potency [3] 20 µM | Potency [5] 3.41 µM | Potency [8] 1.71 µM
inactive: Potency [2] | Potency [4]

CN(C)C/C=C/C(=O)Nc1cc2c(Nc3ccc(F)c(Cl)c3)ncnc2cc1OC1CCOC1 (stereo unspecified)
active: Potency [2] 10 µM | Potency [9] 14.1 µM | Potency [4] 10 µM | Potency [7] 10 µM

C[C@H]1C[C@H]2[C@H]3CCC4=CC(=O)C=C[C@]4(C)[C@@]3(F)[C@@H](O)C[C@]2(C)[C@@]1(OC(=O)c1ccccc1)C(=O)CO
inactive: Potency [2] | Potency [3] | Potency [4] | Potency [6]

CC(C)OC(=O)[C@H](C)N[P@](=O)(CO[C@H](C)Cn1cnc2c(N)ncnc21)Oc1ccccc1
-96.1%: activity change, negative = inhibition [7]
inactive: Potency [9] | Potency [4] | Potency [6] | Potency [12] | Potency [13] | Potency [14]
active: Potency [2] 0.891 µM | Potency [5] 0.0108 µM | Potency [8] 0.0096 µM

CC(C)OC(=O)CCC/C=C\C[C@@H]1[C@@H](/C=C/[C@@H](O)COc2cccc(C(F)(F)F)c2)[C@H](O)C[C@@H]1O
active: Potency [5] 21.5 µM | Potency [7] 14.1 µM | Potency [8] 10.8 µM
inactive: Potency [2] | Potency [3] | Potency [4]

CN(C(=O)/C=C/c1ccoc1)[C@@H]1CC[C@@]2(O)[C@H]3Cc4ccc(O)c5c4[C@@]2(CCN3CC2CC2)[C@H]1O5
inactive: Potency [2] | Potency [9] | Potency [4] | Potency [6] | Potency [7] | Potency [13] | Potency [14]

C=C1CC[C@H](O)C/C1=C\C=C1/CCC[C@]2(C)[C@@H]([C@H](C)CCCC(C)C)CC[C@@H]12
active: Potency [8] 24.1 µM
inactive: Potency [2] | Potency [3] | Potency [15] | Potency [16]

CN(C)CC/C=C1\c2ccccc2CSc2ccccc21
active: Potency [2] 20 µM | Potency [7] 20 µM
inactive: Potency [3] | Potency [4] | Potency [17] | Potency [6]

CCCCCCCCCC(=O)OC1(c2ccc(Cl)cc2)CCN(CCCC(=O)c2ccc(F)cc2)CC1
inactive: Potency [2] | Potency [3] | Potency [4] | Potency [6]

C=C1C/C(=C\C=C2/CCC[C@]3(C)[C@@H]([C@H](C)/C=C/C(C)C(C)C)CC[C@@H]23)[C@@H](O)C[C@@H]1O (stereo partly specified)
active: Potency [5] 0.541 µM | Potency [8] 0.429 µM
inactive: Potency [2] | Potency [3] | Potency [4]

CC(C)c1nc(CN(C)C(=O)N[C@@H](CCN2CCOCC2)C(=O)N[C@H](CC[C@H](Cc2ccccc2)NC(=O)OCc2cncs2)Cc2ccccc2)cs1
inactive: Potency [2] | Potency [3] | Potency [4] | Potency [6]
active: Potency [8] 21.5 µM

CC[C@@]1(O)C(=O)OCc2c1cc1n(c2=O)Cc2cc3c([N+](=O)[O-])cccc3nc2-1
active: Potency [5] 0.0175 µM | Potency [8] 0.0221 µM
inactive: Potency [2] | Potency [9] | Potency [6]
-97% [at 114 µM]: activity change, negative = inhibition [7]
